Among the data in paper PMC7862700, “An all-to-all approach to the identification of sequence-specific readers for epigenetic DNA modifications on cytosine” are binding signal values, retold here.

Assay in all cases: DAPPL (digital affinity profiling via proximity ligation, sequencing); 10 mM Tris-HCl pH 7.5, 50 mM NaCl, 1 mM DTT, 4% glycerol, room temperature, 30 min; GST-TFs on glutathione beads, 16-mer random dsDNA library, 0.1% formaldehyde crosslink after washing; high values mean tight binding
One experiment addresses T1, FEV (Homo sapiens, UniProt Q99581 1-238).
T1 sequence: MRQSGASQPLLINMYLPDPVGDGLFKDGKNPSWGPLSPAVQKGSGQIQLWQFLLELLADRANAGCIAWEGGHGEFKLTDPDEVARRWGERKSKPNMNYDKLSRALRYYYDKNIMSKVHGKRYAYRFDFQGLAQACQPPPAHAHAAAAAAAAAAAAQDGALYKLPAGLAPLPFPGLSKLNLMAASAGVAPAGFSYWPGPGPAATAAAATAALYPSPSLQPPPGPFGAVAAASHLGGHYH
The settings on record: protein: recombinant; tags: N-terminal GST; dsDNA, one strand shown. In outline:
(§1)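 Binding signal is defined as a hexamer's read frequency for one factor over its frequency for the tag-only sample. To obtain reads, GST-fused human transcription factors were expressed in yeast, captured on glutathione beads, barcoded with DNA and pooled with that sample. Pools met 200 nmole of a 16-mer random double-stranded DNA library in Tris/NaCl/DTT/glycerol buffer for 30 min at room temperature before washing, 0.1% formaldehyde crosslinking, proximity ligation (BsaI/T4 ligase, 1 h, 37 °C), PCR and Illumina NextSeq500 sequencing.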

The next experiment has as its target ETV5 (Homo sapiens, UniProt P41161 1-510). The settings on record: protein: recombinant; tags: N-terminal GST; dsDNA, one strand shown. In short, it runs like this:
as §1

The target of a further experiment is HSF1 (Homo sapiens, UniProt Q00613 1-529). The following applies: protein: recombinant; tags: N-terminal GST; chain copies: 3; dsDNA, one strand shown. In short, it runs like this: as §1
In another experiment the target is T2, SPIC (Homo sapiens, UniProt Q8N5J4 1-248).
T2 sequence: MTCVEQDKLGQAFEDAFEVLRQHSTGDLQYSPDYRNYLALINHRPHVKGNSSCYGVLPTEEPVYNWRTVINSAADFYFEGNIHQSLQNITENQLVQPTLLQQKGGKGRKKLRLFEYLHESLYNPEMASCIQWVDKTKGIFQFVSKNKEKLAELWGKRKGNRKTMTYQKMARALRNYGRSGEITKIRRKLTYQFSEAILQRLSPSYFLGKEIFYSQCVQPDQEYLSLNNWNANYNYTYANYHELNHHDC
The settings on record: protein: recombinant; tags: N-terminal GST; dsDNA, one strand shown. In short, it runs like this:
as §1

The target of the next experiment is ELF4 (Homo sapiens, UniProt Q99607 1-663). The settings on record: protein: recombinant; tags: N-terminal GST; dsDNA, one strand shown. In short, it runs like this:
as §1

The next experiment concerns the target T3, ELK4 (Homo sapiens, UniProt P28324-2 1-405).
T3 sequence: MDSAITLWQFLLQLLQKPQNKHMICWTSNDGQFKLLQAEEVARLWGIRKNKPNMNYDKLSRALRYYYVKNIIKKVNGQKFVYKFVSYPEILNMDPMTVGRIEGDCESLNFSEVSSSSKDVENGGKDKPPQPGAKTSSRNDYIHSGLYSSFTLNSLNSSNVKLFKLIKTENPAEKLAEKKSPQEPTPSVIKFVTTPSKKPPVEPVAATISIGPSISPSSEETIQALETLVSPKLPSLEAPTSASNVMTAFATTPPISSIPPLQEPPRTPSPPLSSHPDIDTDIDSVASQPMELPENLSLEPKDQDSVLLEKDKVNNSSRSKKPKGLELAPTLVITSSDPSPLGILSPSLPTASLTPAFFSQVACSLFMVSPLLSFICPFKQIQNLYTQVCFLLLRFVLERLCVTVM
The settings on record: protein: recombinant; tags: N-terminal GST; dsDNA, one strand shown. In short, it runs like this:
as §1

The next experiment deals with T4, ETV2 (Homo sapiens, UniProt O00321 1-342).
T4 sequence: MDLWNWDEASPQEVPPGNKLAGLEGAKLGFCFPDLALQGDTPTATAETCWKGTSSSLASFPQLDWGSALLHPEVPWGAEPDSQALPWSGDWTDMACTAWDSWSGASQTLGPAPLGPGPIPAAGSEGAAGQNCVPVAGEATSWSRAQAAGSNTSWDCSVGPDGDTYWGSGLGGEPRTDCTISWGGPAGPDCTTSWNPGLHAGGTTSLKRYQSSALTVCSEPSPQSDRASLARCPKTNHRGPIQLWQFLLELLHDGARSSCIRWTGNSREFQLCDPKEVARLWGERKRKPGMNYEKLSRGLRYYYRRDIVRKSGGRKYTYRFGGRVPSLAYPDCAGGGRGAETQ
The following applies: protein: recombinant; tags: N-terminal GST; dsDNA, one strand shown. In short, it runs like this: as §1

For another experiment, the target named is T5, ELF3 (Homo sapiens, UniProt P78545 1-371).
T5 sequence: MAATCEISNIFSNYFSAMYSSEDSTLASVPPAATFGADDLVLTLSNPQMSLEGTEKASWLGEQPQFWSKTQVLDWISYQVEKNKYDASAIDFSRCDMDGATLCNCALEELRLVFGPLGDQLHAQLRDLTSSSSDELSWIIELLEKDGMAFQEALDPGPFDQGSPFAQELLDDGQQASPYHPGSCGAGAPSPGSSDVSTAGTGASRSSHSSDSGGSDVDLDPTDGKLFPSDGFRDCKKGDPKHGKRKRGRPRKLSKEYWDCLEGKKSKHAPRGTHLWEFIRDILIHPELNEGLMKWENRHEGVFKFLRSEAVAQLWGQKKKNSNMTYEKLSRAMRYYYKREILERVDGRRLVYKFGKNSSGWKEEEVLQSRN
The settings on record: protein: recombinant; tags: N-terminal GST; dsDNA, one strand shown. In short, it runs like this:
as §1

Another experiment has as its target CRX (Homo sapiens, UniProt O43186 1-299). The settings on record: protein: recombinant; tags: N-terminal GST; dsDNA, one strand shown. In outline:
as §1

Another experiment deals with ETV1 (Homo sapiens, UniProt P50549 1-477). The following applies: protein: recombinant; tags: N-terminal GST; dsDNA, one strand shown. In outline:
as §1

Another experiment concerns the target T6, ERF (Homo sapiens, UniProt P50548 1-548).
T6 sequence: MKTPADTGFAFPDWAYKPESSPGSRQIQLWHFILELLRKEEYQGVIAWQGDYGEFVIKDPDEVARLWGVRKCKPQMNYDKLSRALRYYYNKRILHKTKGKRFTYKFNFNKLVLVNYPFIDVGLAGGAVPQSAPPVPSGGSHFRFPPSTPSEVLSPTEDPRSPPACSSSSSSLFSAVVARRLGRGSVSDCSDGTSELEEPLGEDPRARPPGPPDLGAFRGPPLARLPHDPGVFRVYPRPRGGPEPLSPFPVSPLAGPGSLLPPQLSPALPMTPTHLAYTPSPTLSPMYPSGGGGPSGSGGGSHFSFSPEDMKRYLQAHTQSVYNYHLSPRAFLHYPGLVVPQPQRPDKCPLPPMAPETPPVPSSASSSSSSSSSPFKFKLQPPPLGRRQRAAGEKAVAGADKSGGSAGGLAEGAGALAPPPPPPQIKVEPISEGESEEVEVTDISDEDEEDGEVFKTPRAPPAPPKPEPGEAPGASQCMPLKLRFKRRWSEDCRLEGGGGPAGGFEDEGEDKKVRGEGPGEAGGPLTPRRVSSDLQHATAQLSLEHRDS
The settings on record: protein: recombinant; tags: N-terminal GST; dsDNA, one strand shown. In outline: as §1

A further experiment has as its target T7, ETV3L (Homo sapiens, UniProt Q6ZN32 1-361).
T7 sequence: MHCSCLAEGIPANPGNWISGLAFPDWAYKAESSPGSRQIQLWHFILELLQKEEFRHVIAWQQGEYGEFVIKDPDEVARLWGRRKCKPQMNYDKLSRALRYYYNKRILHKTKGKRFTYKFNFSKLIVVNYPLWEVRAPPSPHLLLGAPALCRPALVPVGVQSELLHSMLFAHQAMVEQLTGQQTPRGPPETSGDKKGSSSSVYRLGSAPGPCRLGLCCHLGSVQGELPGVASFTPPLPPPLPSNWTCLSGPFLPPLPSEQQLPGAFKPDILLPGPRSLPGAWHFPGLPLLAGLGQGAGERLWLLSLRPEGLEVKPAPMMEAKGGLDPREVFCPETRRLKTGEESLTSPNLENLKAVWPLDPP
The following applies: protein: recombinant; tags: N-terminal GST; dsDNA, one strand shown. In short, it runs like this:
as §1

The target in the next experiment is T8, ETS2 (Homo sapiens, UniProt P15036 1-469).
T8 sequence: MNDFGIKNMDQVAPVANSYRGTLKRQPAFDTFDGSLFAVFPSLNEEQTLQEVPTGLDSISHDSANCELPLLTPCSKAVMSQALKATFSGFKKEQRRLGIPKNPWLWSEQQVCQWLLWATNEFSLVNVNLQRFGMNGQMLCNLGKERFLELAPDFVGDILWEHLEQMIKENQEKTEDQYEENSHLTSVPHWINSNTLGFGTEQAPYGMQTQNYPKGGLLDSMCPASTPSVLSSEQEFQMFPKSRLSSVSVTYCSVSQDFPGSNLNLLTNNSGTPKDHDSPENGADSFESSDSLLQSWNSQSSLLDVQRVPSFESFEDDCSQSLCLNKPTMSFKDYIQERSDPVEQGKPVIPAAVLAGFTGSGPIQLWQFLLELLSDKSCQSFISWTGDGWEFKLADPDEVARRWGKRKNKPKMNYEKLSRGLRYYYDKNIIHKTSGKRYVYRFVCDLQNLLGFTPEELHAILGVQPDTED
The settings on record: protein: recombinant; tags: N-terminal GST; dsDNA, one strand shown. In short, it runs like this: as §1

Another experiment has as its target T9, SPDEF (Homo sapiens, UniProt O95238 1-335).
T9 sequence: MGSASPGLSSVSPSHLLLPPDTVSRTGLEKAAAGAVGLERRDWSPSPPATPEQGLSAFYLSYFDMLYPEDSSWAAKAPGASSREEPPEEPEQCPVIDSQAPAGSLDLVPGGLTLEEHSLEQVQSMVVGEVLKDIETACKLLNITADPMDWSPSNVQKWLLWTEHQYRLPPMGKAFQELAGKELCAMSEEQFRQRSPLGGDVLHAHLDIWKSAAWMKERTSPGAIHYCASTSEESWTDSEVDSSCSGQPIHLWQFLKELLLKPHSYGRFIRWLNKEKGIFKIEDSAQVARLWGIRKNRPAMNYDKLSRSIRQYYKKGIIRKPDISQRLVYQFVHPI
The following applies: protein: recombinant; tags: N-terminal GST; dsDNA, one strand shown. In outline: as §1

The target of another experiment is T10, ETV7 (Homo sapiens, UniProt Q9Y603 1-341).
T10 sequence: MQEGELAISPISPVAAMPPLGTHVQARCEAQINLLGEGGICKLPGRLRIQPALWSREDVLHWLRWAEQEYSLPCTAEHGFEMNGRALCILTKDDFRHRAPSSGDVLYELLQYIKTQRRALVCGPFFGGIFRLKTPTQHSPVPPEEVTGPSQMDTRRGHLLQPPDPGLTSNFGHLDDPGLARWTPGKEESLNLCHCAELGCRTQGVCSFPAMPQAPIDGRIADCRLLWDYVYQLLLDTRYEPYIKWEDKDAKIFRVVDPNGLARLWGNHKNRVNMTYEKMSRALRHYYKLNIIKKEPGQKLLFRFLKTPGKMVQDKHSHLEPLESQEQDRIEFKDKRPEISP
The settings on record: protein: recombinant; tags: N-terminal GST; dsDNA, one strand shown. In outline:
as §1

Another experiment deals with T11, ELF5 (Homo sapiens, UniProt Q9UKW6-2 1-255).
T11 sequence: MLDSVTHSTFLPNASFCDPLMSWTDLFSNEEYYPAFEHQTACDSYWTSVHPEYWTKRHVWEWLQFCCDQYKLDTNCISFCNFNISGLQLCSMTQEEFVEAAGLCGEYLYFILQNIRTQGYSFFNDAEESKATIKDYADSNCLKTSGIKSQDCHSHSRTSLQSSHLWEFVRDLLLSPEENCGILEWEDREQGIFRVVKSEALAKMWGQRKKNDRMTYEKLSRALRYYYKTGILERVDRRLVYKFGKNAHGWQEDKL
The settings on record: protein: recombinant; tags: N-terminal GST; dsDNA, one strand shown. In short, it runs like this:
as §1

The target in a further experiment is T12, ETV3 (Homo sapiens, UniProt P41162-2 1-143).
T12 sequence: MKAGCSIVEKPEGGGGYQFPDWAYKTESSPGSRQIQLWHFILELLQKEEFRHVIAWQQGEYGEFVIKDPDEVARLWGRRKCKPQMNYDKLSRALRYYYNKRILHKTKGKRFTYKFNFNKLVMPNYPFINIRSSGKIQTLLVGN
The following applies: protein: recombinant; tags: N-terminal GST; dsDNA, one strand shown. In short, it runs like this: as §1

In a further experiment the target is ETV6 (Homo sapiens, UniProt P41212 1-452). The settings on record: protein: recombinant; tags: N-terminal GST; dsDNA, one strand shown. In short, it runs like this:
as §1

Sequence of ETV6 (P41212 whole entry): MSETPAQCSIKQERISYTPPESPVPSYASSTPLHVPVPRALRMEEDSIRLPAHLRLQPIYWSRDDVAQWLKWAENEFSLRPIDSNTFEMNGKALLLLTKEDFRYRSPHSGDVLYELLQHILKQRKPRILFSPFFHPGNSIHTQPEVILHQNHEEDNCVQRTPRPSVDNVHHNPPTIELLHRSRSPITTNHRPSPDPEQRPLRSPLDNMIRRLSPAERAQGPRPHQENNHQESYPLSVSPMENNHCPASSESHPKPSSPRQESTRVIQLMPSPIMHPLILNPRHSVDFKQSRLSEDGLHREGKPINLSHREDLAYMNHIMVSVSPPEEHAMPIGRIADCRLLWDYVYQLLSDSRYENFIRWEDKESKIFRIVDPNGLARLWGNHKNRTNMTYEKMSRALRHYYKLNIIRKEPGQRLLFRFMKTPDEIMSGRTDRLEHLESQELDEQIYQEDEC
Sequence of ELF4 (Q99607 whole entry): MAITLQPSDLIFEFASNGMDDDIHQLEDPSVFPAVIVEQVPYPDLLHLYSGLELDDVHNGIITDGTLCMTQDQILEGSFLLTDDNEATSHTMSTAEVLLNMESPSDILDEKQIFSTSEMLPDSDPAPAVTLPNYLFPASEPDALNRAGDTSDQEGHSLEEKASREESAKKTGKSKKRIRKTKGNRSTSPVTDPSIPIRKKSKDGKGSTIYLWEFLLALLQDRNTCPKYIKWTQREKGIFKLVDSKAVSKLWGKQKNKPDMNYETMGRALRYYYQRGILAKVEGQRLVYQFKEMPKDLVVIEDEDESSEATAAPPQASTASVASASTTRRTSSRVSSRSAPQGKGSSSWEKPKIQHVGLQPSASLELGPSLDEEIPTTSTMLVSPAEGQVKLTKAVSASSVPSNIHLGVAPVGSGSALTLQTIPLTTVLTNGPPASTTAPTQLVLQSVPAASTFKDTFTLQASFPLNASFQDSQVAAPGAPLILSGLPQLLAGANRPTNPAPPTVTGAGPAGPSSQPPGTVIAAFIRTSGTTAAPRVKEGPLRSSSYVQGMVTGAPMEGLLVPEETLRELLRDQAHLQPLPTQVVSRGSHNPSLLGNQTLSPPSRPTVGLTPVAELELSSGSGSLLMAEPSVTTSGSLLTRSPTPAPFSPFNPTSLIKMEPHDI
Sequence of ETV5 (P41161 whole entry): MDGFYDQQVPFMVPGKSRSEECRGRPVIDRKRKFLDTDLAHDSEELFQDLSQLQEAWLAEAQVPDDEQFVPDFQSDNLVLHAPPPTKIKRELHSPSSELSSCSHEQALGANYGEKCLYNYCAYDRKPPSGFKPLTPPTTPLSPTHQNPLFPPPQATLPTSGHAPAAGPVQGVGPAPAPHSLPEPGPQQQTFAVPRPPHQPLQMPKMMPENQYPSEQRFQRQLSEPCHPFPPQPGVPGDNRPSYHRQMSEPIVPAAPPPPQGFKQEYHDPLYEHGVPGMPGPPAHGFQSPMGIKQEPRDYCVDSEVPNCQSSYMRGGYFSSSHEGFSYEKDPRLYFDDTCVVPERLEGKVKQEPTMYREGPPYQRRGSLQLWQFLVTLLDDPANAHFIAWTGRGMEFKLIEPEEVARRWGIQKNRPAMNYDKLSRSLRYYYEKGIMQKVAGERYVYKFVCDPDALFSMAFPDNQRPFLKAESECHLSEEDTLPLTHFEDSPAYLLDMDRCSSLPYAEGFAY
Sequence of CRX (O43186 whole entry): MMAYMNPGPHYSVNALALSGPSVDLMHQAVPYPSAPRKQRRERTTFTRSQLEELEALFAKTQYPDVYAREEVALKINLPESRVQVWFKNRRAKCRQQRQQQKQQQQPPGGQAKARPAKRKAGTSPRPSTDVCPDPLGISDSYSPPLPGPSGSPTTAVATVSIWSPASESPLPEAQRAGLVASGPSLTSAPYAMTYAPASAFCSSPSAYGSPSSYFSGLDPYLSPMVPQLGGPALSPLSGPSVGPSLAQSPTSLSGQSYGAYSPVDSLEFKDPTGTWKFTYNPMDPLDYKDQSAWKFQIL
Sequence of ETV1 (P50549 whole entry): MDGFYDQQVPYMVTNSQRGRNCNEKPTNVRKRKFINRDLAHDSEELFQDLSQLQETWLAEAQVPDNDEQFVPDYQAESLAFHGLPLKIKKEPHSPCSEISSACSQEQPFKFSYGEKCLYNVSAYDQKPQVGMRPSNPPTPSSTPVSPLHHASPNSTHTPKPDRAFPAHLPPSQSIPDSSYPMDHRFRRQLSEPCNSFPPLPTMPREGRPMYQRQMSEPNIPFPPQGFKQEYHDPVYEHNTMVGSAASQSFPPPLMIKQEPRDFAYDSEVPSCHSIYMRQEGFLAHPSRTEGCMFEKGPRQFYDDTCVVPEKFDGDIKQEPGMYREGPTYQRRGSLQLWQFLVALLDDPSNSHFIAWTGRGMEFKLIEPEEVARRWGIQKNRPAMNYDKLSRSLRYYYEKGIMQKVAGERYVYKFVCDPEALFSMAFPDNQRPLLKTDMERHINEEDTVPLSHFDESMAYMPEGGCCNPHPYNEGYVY
Sequence of HSF1 (Q00613 whole entry): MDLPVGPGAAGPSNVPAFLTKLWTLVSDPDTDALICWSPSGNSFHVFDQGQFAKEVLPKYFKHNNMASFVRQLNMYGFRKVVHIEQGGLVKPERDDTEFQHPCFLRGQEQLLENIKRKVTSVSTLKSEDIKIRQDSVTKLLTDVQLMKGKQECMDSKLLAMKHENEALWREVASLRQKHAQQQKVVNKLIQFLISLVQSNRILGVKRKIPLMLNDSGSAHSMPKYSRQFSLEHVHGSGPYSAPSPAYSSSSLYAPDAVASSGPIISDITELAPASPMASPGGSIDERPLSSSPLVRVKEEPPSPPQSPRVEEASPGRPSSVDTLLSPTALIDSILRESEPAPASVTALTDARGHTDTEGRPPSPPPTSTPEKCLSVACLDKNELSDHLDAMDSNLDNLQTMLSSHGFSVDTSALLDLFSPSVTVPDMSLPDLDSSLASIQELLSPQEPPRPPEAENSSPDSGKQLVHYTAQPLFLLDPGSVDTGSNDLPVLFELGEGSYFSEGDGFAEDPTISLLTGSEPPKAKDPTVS

Regarding TTCTTA, the binding signal was 1.32 fold enrichment (6-mer frequency, TF over GST control) in the experiment with FEV; 1.33 fold enrichment (6-mer frequency, TF over GST control) with ETV5; 1.85 fold enrichment (6-mer frequency, TF over GST control) with HSF1; 1.71 fold enrichment (6-mer frequency, TF over GST control) with SPIC; 1.41 fold enrichment (6-mer frequency, TF over GST control) in the experiment with ELF4; 1.5 fold enrichment (6-mer frequency, TF over GST control) in the experiment with ELK4. Further, the binding signal with ETV2 is 1.36 fold enrichment (6-mer frequency, TF over GST control); with ELF3, 1.47 fold enrichment (6-mer frequency, TF over GST control); with CRX, 2.21 fold enrichment (6-mer frequency, TF over GST control); in the experiment with ETV1 it was 1.36 fold enrichment (6-mer frequency, TF over GST control); with ERF, 1.21 fold enrichment (6-mer frequency, TF over GST control); in the experiment with ETV3L, 1.4 fold enrichment (6-mer frequency, TF over GST control). Also, the binding signal with ETS2 is 1.24 fold enrichment (6-mer frequency, TF over GST control); with SPDEF it was 1.4 fold enrichment (6-mer frequency, TF over GST control); with ETV7 it was 1.38 fold enrichment (6-mer frequency, TF over GST control); with ELF5, 1.35 fold enrichment (6-mer frequency, TF over GST control); with ETV3 it was 1.34 fold enrichment (6-mer frequency, TF over GST control); with ETV6, 1.4 fold enrichment (6-mer frequency, TF over GST control).
